This is a sample that favours compounds with a hit; in the whole collection about 15% have one here.
ELG1 DNA repair: blocks ELG1-dependent DNA repair in HEK293T cells; HEK293T ELG1-luciferase reporter, luminescence, 16 h; DNA damage induced by 5-fluorouridine; Potency, µM (top dose mostly 46.1 µM), inactives show top-dose activity change, negative = inhibition, actives largely listed as inhibitors; hit rate 2.3% among 330,000; AID 504467; also: nearly all actives have a fitted effect of over 55% in size
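Luminescence from the luciferase reporter, measured 30 min after ONE-Glo reagent at room temperature, was the read-out. Beforehand, 2,000 cells per well were exposed for 16 hr at 37 °C to 5-fluorouridine together with compound or vehicle.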
ALOX12 inh: blocks human arachidonate 12S-lipoxygenase | P18054 | purified 12hLO, xylenol orange hydroperoxide absorbance | Potency, µM (titrated, usually from 108 µM), for the others: at the highest dose activity change, negative = inhibition, most hits filed as inhibitors | hit rate 1.1% among 580,000
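Purified human 12hLO (150 nM final) in 25 mM Hepes, 0.01% Triton X-100, pH 7.0 was preincubated 15 min at room temperature with compound. Then 40 uM arachidonic acid was added, 30 min. Hydroperoxide was read by Fe-XO absorbance ratio 573/405 nm.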
VP16 counter: counter-screen for ROR gamma inhibitors: Gal4-VP16 reporter | AID 2546 | hit rate 3.5% among 310,000 | Drosophila S2 Gal4-VP16 UAS-luciferase, luminescence, 20 h | Potency, µM (doses to about 53.6 µM), inactives show at the top dose activity, negative = inhibition, usual class: inhibitors;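 also: Gal4-VP16 expression switched on by copper sulfate through the metallothionein promoter; nearly all actives have a fitted effect of over 50% in size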
RORgamma inh: ROR gamma (mouse) transcription inhibition; Drosophila S2 Gal4-RORgamma UAS-luciferase reporter, 20 h; Potency, µM (titrated, usually from 53.6 µM), without a hit: top-dose activity change, negative = inhibition, hits mostly inhibitors; hit rate 5.4% among 310,000; AID 2551; also: nearly all actives have a fitted effect of over 60% in size
Target sequence (P51450 whole entry, looked up, the tested form may be a part): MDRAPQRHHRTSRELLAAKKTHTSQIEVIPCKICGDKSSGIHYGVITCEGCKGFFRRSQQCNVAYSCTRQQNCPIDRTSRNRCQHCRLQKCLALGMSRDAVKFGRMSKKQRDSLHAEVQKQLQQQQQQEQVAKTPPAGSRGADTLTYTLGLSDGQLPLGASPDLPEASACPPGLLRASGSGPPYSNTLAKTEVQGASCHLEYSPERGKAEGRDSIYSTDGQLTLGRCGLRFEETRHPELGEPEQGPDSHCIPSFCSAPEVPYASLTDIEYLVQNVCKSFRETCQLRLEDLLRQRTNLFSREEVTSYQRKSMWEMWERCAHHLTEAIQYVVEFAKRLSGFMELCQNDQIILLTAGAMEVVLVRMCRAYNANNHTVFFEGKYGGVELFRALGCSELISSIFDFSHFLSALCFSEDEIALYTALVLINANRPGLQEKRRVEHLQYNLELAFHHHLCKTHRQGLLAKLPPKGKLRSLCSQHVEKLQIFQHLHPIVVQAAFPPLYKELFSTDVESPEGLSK
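Schneider cells (Drosophila), stable Gal4 DBD–ROR gamma + UAS-luc; 1 hr cmpd preincubation; Cu2+ induction 700 uM final; 20 hr ambient; luminescence.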
TDP1 cell noCPT: qHTS for Inhibitors of human tyrosyl-DNA phosphodiesterase 1 (TDP1): qHTS in cells in absence of CPT. DT40 Tdp1-/- hTDP1 cells, no CPT, ATP luminescence, 48 h. hit rate 15% among 420,000. Potency, µM (titrated, usually from 46.2 µM), without a hit: at the top dose activity change, negative = growth inhibition, actives largely listed as inhibitors. AID 686978, 2013; also: nearly all actives have a fitted effect of over 55% in size
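Growth of hTDP1-complemented DT40 Tdp1-knockout cells is measured by ATP luminescence after at least 48 hr compound exposure at 37 °C, with DMSO substituting for the 20 nM CPT used in the parallel screen.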
TDP1 cell CPT: growth inhibition of DT40 Tdp1-/-;hTDP1 cells with camptothecin (screen for TDP1 inhibitors) | chicken DT40 Tdp1-/-;hTDP1 cells + 20 nM CPT, ATP luminescence, 48 h | Potency, µM (top dose mostly 46.2 µM), for the others: at the highest dose activity change, negative = growth inhibition, hits mostly inhibitors | hit rate 12% among 420,000; also: nearly all actives have a fitted effect of over 55% in size
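Chicken DT40 Tdp1-/- cells complemented with human TDP1, 400 cells/well, exposed to compounds plus 20 nM camptothecin for at least 48 h at 37 C; viability read as ATP content by CellTiter-Glo luminescence.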
* marks the source's active call; other numbers are inactive results; ? = inconclusive; nt = no result shown; [ ] = another dose, or the depositor's remark. Calls follow the shape of the dose curve; as a rule, active = well fitted curve in the direction sought with a large enough effect; inconclusive = small, poorly fitted or top-dose-only effect, or another doubt; inactive = no such curve, though single readings can be large; an effect the other way counts as inactive or inconclusive. % is scaled to controls: 0 for no effect and ±100 for the full control effect; potency is read from the fitted curve at half-maximal effect.

SMILES	ELG1 DNA repair	ALOX12 inh	VP16 counter	RORgamma inh	TDP1 cell noCPT	TDP1 cell CPT
Oc1cccc(C=Nc2cccc3ccccc23)c1O	-13%	?	13µM*	11µM*	?	?
CC(C)c1cccc(-c2csc(C(O)c3ccc(F)c(F)c3)n2)c1 (stereo not drawn)	nt	-29%	nt	nt	?	?
CC(NC(=O)CCC1CCCO1)C1CCCO1 (stereo not drawn)	nt	-14%	nt	nt	nt	nt
CC(C)c1ccc(CN(C)CC(=O)NC(N)=O)cc1	nt	15%	nt	nt	nt	nt
Cc1c(F)cccc1NC(=O)Nc1cccc(-c2ccc(N3CCOCC3)nn2)c1	nt	-21%	nt	nt	nt	nt
O=C(NCc1nc2ccccc2[nH]1)C1=C[C@@H](C2CCCCC2)C[C@@H](OCCCCO)O1	?	-5%	6%	-8%	15µM*	21µM*
CSc1ccc(NC(=O)C2(C)CCN2C(=O)c2cc(C)n(C)n2)cc1 (stereo not drawn)	nt	-3%	nt	nt	21µM*	?
Cc1n[nH]c(C)c1Sc1ccccc1N=Cc1cc(Cl)cc([N+](=O)[O-])c1O	4%	nt	-1%	-28%	?	?
O=C(/C=C/c1ccccc1Cl)Nc1ccccc1	?	19%	?	2µM*	-19%	-28%
CC(Oc1ccccc1)C(=O)N1CCc2c(c(-c3nncn3C(C)C)nn2C)C1 (stereo not drawn)	nt	43%	nt	nt	nt	nt
Cc1c(Cl)cccc1Nc1sc(C(=O)c2ccccc2)c(N)c1S(=O)(=O)c1ccccc1	nt	-6%	nt	nt	?	?
CC(=O)Nc1ccc(-c2csc(NC(=O)Cc3ccccc3F)n2)cc1	-3%	-48%	9%	24%	?	?
O=C(NCCc1ccc(Cl)cc1)c1nc(-c2cccc(C(F)(F)F)c2)c2cnccn12	nt	26%	nt	nt	nt	nt
Cc1ccc(Sc2ccc(NC(=O)c3cccc4ccccc34)cc2)c(C)c1	nt	-25%	nt	nt	nt	nt
CCCCCCCCC/C=N/NC(=S)NC1CCCCC1	nt	28µM*	nt	nt	nt	nt
COc1ccc(/C=C/c2nc3ccccc3s2)c(OC)c1OC	nt	-46%	nt	nt	nt	nt
COC(=O)C1=C(CS(=O)(=O)c2ccccc2)NC(=O)NC1c1ccccc1 (stereo not drawn)	10%	-26%	-11%	-5%	7%	-1%
N#Cc1ccccc1OCC(=O)c1ccc(NC(=O)c2ccccc2)cc1	nt	6%	nt	nt	nt	nt
O=C(N/N=C/c1cn(-c2ccccc2)nc1-c1ccc(F)cc1)c1ccc(Br)o1	?	431%	2.5µM*	1.8µM*	23µM*	21µM*
Cc1cc2cc(CNC(=O)Cc3cccs3)ccc2n1C	-23%	nt	6%	11%	?	8.2µM*
CC(C)[C@@H](NC(=O)OC(C)(C)C)c1cc(C(=O)c2c(-c3ccccc3)[nH]c3ccccc23)c(N)s1	nt	?	nt	nt	18µM*	18µM*
COCCSc1nnc(NC(=O)CSCc2ccccc2)s1	16%	?	?	7.9µM*	-12%	-12%
CN(C)S(=O)(=O)c1cccc(NC(=O)c2cnccn2)c1	8%	nt	5%[10 µM]	-2%	nt	nt
